# The sample as a whole holds a higher share of hits than the screen did.
# USP2a block: USP2a (human) protease inhibition. O75604. hit rate 0.01% among 330,000. Potency, µM (top dose mostly 38.3 µM), for the others: at the highest dose activity change, negative = inhibition, usual class: inhibitors. USP2 core, Ub-CHOP2 coupled fluorogenic reporter, 485/531. AID 463254;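 also: plate controls were DMSO wells for no effect and full inhibition by NEM control for full effect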
#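 Deubiquitinase activity read as fluorescence (485/531 nm) after Ub-CHOP2 cleavage activates the enterokinase reporter on its substrate; USP2 core 10nM, Ub-CHOP2 and substrate 25nM each, 30min compound preincubation then 60min RT; data normalized to NEM, curves fitted.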
# Eya2 inh: Eya2 (human) phosphatase inhibition | O00167 | recombinant Eya2, OMFP fluorescence dephosphorylation (OMFP is methylfluorescein phosphate) | hit rate 0.006% among 330,000 | Potency, µM (series often up to 76.9 µM), for the others: at the highest dose activity, negative = inhibition, hits mostly inhibitors; also: % is scaled to controls: 0 for no effect and ±100 for the full control effect
# Target sequence (O00167 whole entry, looked up): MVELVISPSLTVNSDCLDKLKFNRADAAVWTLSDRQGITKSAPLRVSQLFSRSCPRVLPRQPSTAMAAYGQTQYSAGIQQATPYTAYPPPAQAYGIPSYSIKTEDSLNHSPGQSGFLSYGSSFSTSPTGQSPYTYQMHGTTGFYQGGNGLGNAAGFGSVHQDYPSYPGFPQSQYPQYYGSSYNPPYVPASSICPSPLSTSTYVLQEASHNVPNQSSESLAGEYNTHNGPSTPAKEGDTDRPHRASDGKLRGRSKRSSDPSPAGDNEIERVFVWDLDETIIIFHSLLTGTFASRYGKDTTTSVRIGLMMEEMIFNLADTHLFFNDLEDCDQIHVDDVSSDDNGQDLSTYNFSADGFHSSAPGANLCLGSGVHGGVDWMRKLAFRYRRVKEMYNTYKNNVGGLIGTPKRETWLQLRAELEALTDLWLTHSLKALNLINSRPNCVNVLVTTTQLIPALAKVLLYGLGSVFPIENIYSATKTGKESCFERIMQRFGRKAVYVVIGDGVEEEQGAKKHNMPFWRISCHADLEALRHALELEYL
#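 Eya2 (0.2 uM) preincubated 10 min at ambient with compound, then OMFP substrate added at 50 uM; 10 min reaction in 50 mM HEPES pH 7.5, 50 mM NaCl, 5 uM MgCl2, 0.05% BSA, 1 mM DTT. Fluorescence read at Ex 485/Em 525 nm.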
# a7 integrin act: integrin-mediated muscular dystrophy alleviation activation; alpha7betagal myoblasts, beta-gal FDG fluorescence, 48 h; AID 624291; hit rate 0.064% among 350,000; Potency, µM (titrated, usually from 38.3 µM), without a hit: top-dose activation, actives largely listed as activators;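 also: 100% = response of the positive control SU9516; nearly all actives have a fitted effect of over 60% in size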
#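 alpha7betagal+/- myoblasts (passage 13, 250/well) treated 48 h at 37C with compounds at 1:260 dilution of DMSO stock. Lysed, then beta-galactosidase activity read as FDG fluorescence (ex 480/em 540) after 30 min, with pre-read for autofluorescence.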
# ClpP mod: qHTS Assay for Activators of ClpP; ATP-dependent Clp protease proteolytic subunit (Bacillus subtilis (strain 168)), P80244; purified B. subtilis ClpP, FRET peptide cleavage, 20 min; Potency, µM (doses to about 57.5 µM), without a hit: at the top dose activity change, negative = active; hit rate 1.9% among 340,000; active = well fitted falling curve with a large enough effect; inconclusive = small, poorly fitted or top-dose-only effect; inactive = no such curve, though single readings can be large or run the other way; also: the source files actives as falling curves though it sought activators and does not explain the sign; nearly all actives have a fitted effect of over 65% in size
# Target sequence (P80244 whole entry, looked up): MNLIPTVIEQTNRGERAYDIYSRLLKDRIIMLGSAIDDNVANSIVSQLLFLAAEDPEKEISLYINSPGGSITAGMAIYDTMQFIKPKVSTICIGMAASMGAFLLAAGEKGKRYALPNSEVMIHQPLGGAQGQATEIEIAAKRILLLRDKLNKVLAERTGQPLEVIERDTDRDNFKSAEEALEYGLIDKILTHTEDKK
#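 ClpP 10 microg/mL final, pH 8 Tris/KCl buffer with BSA, glycerol, Tween-20; compound pinned in; FRET-FV substrate; RT 20 min; Ex320/Em430; ΔFRET vs ADEP 5.8 microM, DMSO, no enzyme.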
# MmCpn inh: inhibitors of Methanococcus maripaludis chaperonin TRiC (MmCpn). purified Mm-Cpn ATPase, ADP Transcreener TR-FRET. Potency, µM (top dose mostly 76.9 µM), inactives show at the top dose activity, negative = inhibition, hits mostly inhibitors. hit rate 0.031% among 330,000; also: % is scaled to controls: 0 for no effect and ±100 for the full control effect; nearly all actives have a fitted effect of over 80% in size
#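 Purified archaeal chaperonin (25 nM final) was preincubated with compound for 10 min at 37°C, then ATP (10 uM final) was added for 30 min at 37°C in Tris pH 7.4/KCl/MgCl2/DTT buffer. ADP was quantified by HTRF Transcreener TR-FRET.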
# p53 reactivator: re-activators of mutant p53 | H1299 p53-A138V BP100-luciferase reporter, luminescence, 24 h | Potency, µM (doses to about 92.2 µM), inactives show at the highest dose activity change, positive = activation, most hits filed as activators | hit rate 0.063% among 320,000; also: % of control where 0% means no effect; nearly all actives have a fitted effect of over 45% in size
#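 H1299 (p53-null), stable ts p53-A138V + BP100-Luc; 1000 cells/well, Opti-MEM/10% FBS; cpd 4 pt, 1:5; 24 h, 37 deg C, 5% CO2; detection reagent 10 min RT; luminescence.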
# Numbers without * were called inactive; ? = inconclusive; nt = not tested or not shown; [ ] = dose if it differs, or a comment. Unless noted, calls follow the shape of the dose curve; as a rule, active = well fitted curve in the direction sought with a large enough effect; inconclusive = small, poorly fitted or top-dose-only effect, or another doubt; inactive = no such curve, though single readings can be large; an effect the other way counts as inactive or inconclusive. Potency is read from the fitted curve at half-maximal effect.
SMILES,USP2a block,Eya2 inh,a7 integrin act,ClpP mod,MmCpn inh,p53 reactivator
COCc1c(C(=O)N/N=C(/C)c2ccc(OCc3ccccc3)cc2)nnn1-c1nonc1N,1%,-12%,10µM*,-9%,0%,?
COc1ccc(S(=O)(=O)N2CCOCC2)cc1NC(=O)COc1ccc2c(C)cc(=O)oc2c1,7%,-20%,-36%,4%,0%,5%
Cc1nc2ccccc2nc1/C=C/c1ccc(N(C)C)cc1,nt,nt,nt,1%,nt,nt
COc1cc2c[n+](C)c3c4ccccc4ccc3c2cc1OC,nt,nt,-2%,8.9µM*,nt,nt
Cc1cccc(NC(=O)COc2ccc3c(c2)CCC3)n1,2%,-14%,4%,28µM*,-6%,20%
CCCCc1ccc(C(=O)COC(=O)c2ccc3nc(C)c(C)nc3c2)cc1,nt,nt,nt,-2%,nt,nt
O=C1c2ccccc2C(=O)N1c1cccc(O)c1,nt,nt,nt,-1%,nt,nt
O=C(N/N=C/c1ccc2cccc(OCc3ccccc3)c2n1)c1ccc(Br)cc1,4%,17%,-9%,4µM*,-2%,3%
O=C(Cc1c(O)c2ccccc2[nH]c1=O)NC1CCCCCC1,0%,14%,18%,20µM*,0%,23%
COCCn1c(N)c(C(=O)NCc2cccs2)c2nc3ccccc3nc21,-11%,-8%,-21%[7.66 µM],32µM*,2%,-1%
O=C1C(C=NCCN2CCOCC2)=C(O)c2ccccc21,2%,10%,12%,28µM*,-2%,?
Cc1ccc(C(=O)NC(NCc2ccccc2)C(Cl)(Cl)Cl)cc1 (centres undefined),-1%,1%,14%,14µM*,5%,0%
CCNc1ccc(/C=C2\C=Cc3ccccc32)cc1,nt,nt,nt,1%,nt,nt
O=C1c2cccc3cccc(c23)C(=O)N1CC1CCN(S(=O)(=O)c2ccccc2)CC1,nt,nt,-1%,nt,nt,nt
Cc1ccccc1OC(=O)c1cc(-c2ccc3c(c2)OCCO3)on1,nt,nt,nt,32µM*,nt,nt
O=c1nc2n(CCO)c3ccccc3cc-2c(=O)[nH]1,nt,nt,7%,32µM*,nt,nt
CCCCN(C)CCNC(=O)c1nn(-c2ccc(OC)cc2)c(=O)c2c1c1ccccc1n2C,9%,7%,0%,-6%,-6%,6%
CCCCOC(=O)Nc1nnc(-c2ccccc2OC)s1,4%,-5%,8%,?,1%,1%
Cc1ccc(Cl)cc1N1CCN(C(=O)c2cc(S(=O)(=O)N3CCCC3)cn2C)CC1,nt,nt,nt,1%,nt,nt
O=C(Cn1cc(SCc2cccc(Cl)c2)c2ccccc21)N1CCOCC1,-4%,1%,-24%,1%,2%,28µM*
COc1cc(-c2c(-c3ccc4c(c3)OCO4)noc2-c2ccsc2)cc(OC)c1OC,nt,nt,nt,-2%,nt,nt
COc1ccc(Cl)cc1NC(=S)NCc1cccs1,5%,-7%,-19%,nt,-1%,7%
O=C(Cc1ccc(Cl)cc1)NO,nt,nt,nt,-1%,nt,nt
O=C(Nc1cccc(C(F)(F)F)c1)C1CCCN(S(=O)(=O)c2cccc3nonc23)C1 (centres undefined),nt,nt,nt,-2%,nt,nt
O=C(NC1C2CC3CC(C2)CC1C3)c1ccc2c(c1)OCO2 (centres undefined),1%,2%,-37%,20µM*,2%,6%
SMILES,USP2a block,Eya2 inh,a7 integrin act,ClpP mod,MmCpn inh,p53 reactivator
COc1cc2ccccc2cc1C(=O)Nc1ccc2oc(-c3ccc(Cl)cc3)nc2c1,nt,nt,nt,4%,nt,nt
CC1(C)CC(=O)c2cc(OCC(=O)O)ccc2O1,-2%,-23%,-17%[7.66 µM],25µM*,-8%,9%
Cc1cc(CNC(=O)c2cc(-c3ccccc3)nc3ccccc23)nn1C,4%,5%,3%,0%,0%,2%
CCOc1ccc2nc(NCCNC(=O)CC)c(C#N)cc2c1,0%,-11%,-9%,?,0%,-3%
CCCCN1CCc2c([nH]c3ccccc23)C1=O,-1%,-11%,18%,20µM*,-6%,22%
CCOC(=O)c1ccc2nc(C)c3c(c2c1)OC(C)C3 (centres undefined),2%,3%,15%,32µM*,-3%,-13%
c1ccc(N=c2nc(-c3ccccc3)n(-c3ccccc3)s2)cc1,nt,nt,nt,2%,nt,nt
Cc1ccc(C(=O)c2c(C)oc3c2C(=O)C(=O)c2ccccc2-3)cc1,2%,27%,-61%,1%,0%,-11%
CCc1ccccc1NC(=O)NC1CCCCCCC1,-1%,0%,0%,1%,-6%,-8%
Cn1c(=O)cc(SCC(=O)N2CCCC2)c2ccccc21,2%,7%,1%,28µM*,3%,-8%
COc1ccc(NC(=O)CN2C(=O)NC3(CCCc4ccccc43)C2=O)c(OC)c1 (centres undefined),1%,-8%,-12%,16µM*,-1%,4%
Cc1ccc(-n2c(=O)[nH]c3c(C(N)=O)nc(CC(C)C)nc32)cc1,-1%,2%,-3%,28µM*,1%,18%
CCCCNC(=O)Nc1nnc(-c2ccccc2)o1,3%,-7%,-5%,14µM*,1%,0%
COc1ccc(OC)c(CNC(=O)CN2CC(C)Sc3ccccc32)c1 (centres undefined),nt,nt,nt,-1%,nt,nt
COc1cc(OC)c(OC)cc1/C=C/c1nccc2ccccc12,nt,nt,nt,-1%,nt,nt
COc1ccc(C(=O)c2c(C(F)(F)F)oc3c2C(=O)c2ccccc2C3=O)cc1,-1%,-8%,-56%,3.2µM*,-2%,-23%
COc1ccc2[nH]c(=O)c(CN(CCCN3CCOCC3)C(=O)NCc3ccccc3)cc2c1,0%,-1%,-2%,16µM*,1%,-1%
O=C(NCCc1ccccc1)c1ccc(CSc2nc3cccnc3n2Cc2ccccc2)cc1,nt,nt,nt,4%,nt,nt
CCCCn1c(N)c(N(CCOC)C(=O)CCCc2nc3ccccc3s2)c(=O)[nH]c1=O,1%,20%,27%,35µM*,0%,0%
CC(C)CN(C(=O)COC(=O)c1ccccc1NCc1ccco1)c1c(N)n(Cc2ccccc2)c(=O)[nH]c1=O,0%,10%,-11%,28µM*,-3%,-3%
COc1ccc(C(=O)NCCSc2c[nH]c3ccccc23)cc1OC,nt,nt,nt,-1%,nt,nt

# Screening results deposited in PubChem BioAssay by National Center for Advancing Translational Sciences (NCATS).
